From PubChem BioAssay (NCI)
Several values for one entry are separate records, joined by “and”; a condition that tells them apart may be missing. Equal values may be shown once. This is part of a sample that, as a whole, favours compounds with a hit. Of some 83,000 tested, about 20% had one in any assay.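 Values shown are percent growth following 48 h exposure of cells in 96-well plates to a single concentration of compound; below 10 was considered active.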 Unmarked numbers belong to inactive results. Activity calls are given as the source filed them.

Key:
Experiment in all cases: NCI-60 one-dose screen, 48 h (100 = growth as untreated, 0 = no growth, -100 = all killed)
Details in all cases: 10 µM unless noted
[1] = system: T-47D breast
[2] = system: BT-549 breast
[3] = system: MDA-MB-435 melanoma
[4] = system: SW-620 colon
[5] = system: MCF7 breast
[6] = system: HCT-116 colon
[7] = system: HCC-2998 colon
[8] = system: KM12 colon
[9] = system: MDA-MB-468 breast

SMILES	growth [1]	growth [2]	growth [3]	growth [4]	growth [5]	growth [6]	growth [7]	growth [8]	growth [9]
COc1ccc2oc(=O)c(-c3csc(N/N=C(\C)c4cc(OC)c(OC)c(OC)c4)n3)cc2c1	65.7%	39%	99.2%	108%	79.8%	92.2%	112%	87.6%	79.9%
Cc1ccc(C(=O)Nc2cc(-c3ccccc3)cc(C(F)(F)F)c2)cc1C#Cc1cnc2cccnn12	42.3%	139%	45.3%	66.7%	39.9%	32.2%	85.3%	41.9%	62.9%
COc1ccc(C(=O)c2cc(C(C)=O)c3c(C)cc(C)cn23)cc1	48.6%	25.4%	49.1%	82.2%	35.2%	19.6%	76.1%	71.2%	59.6%
NC1(c2ccc(-c3ccc4ncnc(NCc5ccccc5)c4c3)cn2)COC1	108% and 107%	109% and 106%	106% and 107%	114% and 106%	102% and 99.5%	109% and 116%	117% and 113%	101% and 88.5%	102% and 103%
O=C(CSc1nnc(-c2ccc(-c3nc4ccccc4[nH]3)cc2)o1)Nc1ccccc1	109%	98.7%	85.6%	19.9%	72.7%	50.8%	92.3%	70.1%	92.9%
Cc1ccc(C(=O)Nc2ccc(-n3ccnc3)c(C(F)(F)F)c2)cc1C#Cc1cnc2cccnn12	-13.3% (active)	-67.8% (active)	11.3%	31.2%	25.1%	0.409% (active)	29.9%	21.9%	-1.47% (active)
Cc1nn(-c2ccccc2)c2ncn(CC(=O)N/N=C/c3ccccc3O)c(=O)c12	22.9%	56.5%	64.1%	43.5%	16.3%	18.5%	36.2%	25.8%	10.9%
N/C(=N\c1nc2ccccc2s1)NC(=O)Nc1ccccc1[N+](=O)[O-]	34.1%	10.5%	-45.1% (active)	31%	12.8%	0.0336% (active)	8.25% (active)	1.31% (active)	-0.807% (active)
COc1ccc2[nH]c(O)c(N=Nc3nc(-c4ccc(C#N)cc4)cs3)c2c1	54.7%	63.2%	67.3%	63.3%	69.8%	31.8%	90.8%	78.4%	77.5%
